This passage reports survival results from PubChem BioAssay AID463173 (ICCB-Longwood Screening Facility, Harvard Medical School, 2010).

Hit rate of the full screen: of about 52,000 compounds, about 4,300 (8.3%) were called active. The sample holds actives, similar compounds and a random draw of the others, so the mix is not that of the screen. Rule as the data show it: active = survival mostly below about 52% (no sharp cut-off); inactive = mostly above about 56%.

This test has as its system DeltatarO mutant. As to the kind of experiment: S. aureus survival, RN4220 and DeltatarO strains – OD600, teichoic acid synthesis inhibitors, primary screen (AID 463173). As to conditions: S. aureus RN4220 wild type/DeltatarO growth, OD600, 18 h, hits give low values, screened at 18.75 µg/mL (by protocol).
In the case of `CC1(c2ccccc2)OC(=O)C(C#N)C12CCCCC2` (stereo not drawn), the survival is 103% (inactive). As to `CS(=O)(=O)c1ncc(N(Cc2ccccc2)Cc2ccco2)c(C(=O)Nc2cccc(C(F)(F)F)c2)n1`, the survival was 52% (inactive).

As for `Cc1cccc(NS(=O)(=O)c2c(C)nc3sccn3c2=O)c1C`, the survival is 108% (inactive).

Take `Cc1ccc(S(=O)(=O)N2CCNCC2)cc1`: the survival was 87% (inactive).

`COc1ccccc1OCCn1c(COc2cc(C)ccc2C)nc2ccccc21`: the survival is 61% (inactive).

Consider `Cc1ccccc1NC(=O)CSc1nc2c(c(=O)n(C)c(=O)n2C)n1Cc1ccccc1F`, for which the survival was 56% (inactive). Turning to `C=C(C)Cn1c(SCC(=O)Nc2cccc(Cl)c2)nc2sc3c(c2c1=O)CCCC3`, the survival is 126% (inactive).

For `CCN(CC)c1ncnc(Cl)c1Cc1ccc(OC)cc1`, the survival was 105% (inactive). For the compound `O=S1(=O)N=C(SCCO)c2ccccc21`, the survival was 85% (inactive).

As for `O=C(CSc1nccn1Cc1ccc(F)cc1)Nc1nc2ccccc2s1`, the survival is 83% (inactive). In the case of `CCOC(=O)c1c(C)n(-c2ccccc2)c2ccc(OC(=O)c3ccccc3NC(=O)C(C)C)cc12`, the survival is 47% (active). On to `Cc1ccc2nc(-c3ccc(Cl)c(NC(=O)COc4ccc([N+](=O)[O-])cc4)c3)oc2c1`, for which the survival is 54% (inactive). As for `CCOc1ccc(CC(=O)NCCc2csc3nc(-c4ccccc4F)nn23)cc1`, the survival is 91% (inactive). `COc1ccc(-c2ccc(CNCCCSc3nnnn3C)o2)cc1Cl`: the survival is 79% (inactive). Take `CS(=O)(=O)N1CCN(c2ncnc3c(-c4ccc(Cl)cc4)nsc23)CC1`: the survival is 99% (inactive).

For the compound `Cc1cccc(C(=O)NC2(C(F)(F)F)N=C(c3ccccc3)N(C3CCCCC3)C2=O)c1` (stereo not drawn), the survival was 68% (inactive). Take `COc1ccc(OCCCn2c(=O)oc3ccc(C)cc32)cc1`: the survival was 39% (inactive). For the compound `Cc1cc(C)c(NC(=O)Cn2ccn(-c3cccc(Cl)c3)c(=O)c2=O)c(C)c1`, the survival was 57% (inactive). Turning to `CCOc1ccc(-c2ncnn2-c2sc3c(c2C#N)CCCCC3)cc1`, the survival is 5% (active). For `CCCN1C(=O)c2oc3cc(C)cc(C)c3c(=O)c2C1c1ccc(F)cc1` (stereo not drawn), the survival was 49% (active). As to `CCc1ccc(OCC(=O)Nc2c(C(=O)c3ccc(Br)cc3)oc3ccccc23)cc1`, the survival is 85% (inactive). For `COc1ccc(NC(=O)c2ccc3c(SCC(=O)O)c4c(nc3c2)CCCC4)c(OC)c1`, the survival was 55% (inactive). Next, `CCOc1ccc(C(=O)NCc2ccc3c(c2)CCN3C(=O)c2ccccc2)cc1`: -2% (active); `Nn1c(SCCC(=O)O)nnc1-c1ccccc1`: 83% (inactive).

As to `CC(=O)c1ccc(OC(=O)c2c(-c3ccccc3Cl)noc2C)cc1`, the survival is 94% (inactive). Take `Cc1cc2c(cc1S(=O)(=O)Nc1cccc(C#N)c1)OCC(=O)N2`: the survival is 93% (inactive).

For `CCn1c2ccccc2c2cc(CN3CCN(Cc4cc(OC)c(O)c(OC)c4)CC3)ccc21`, the survival was 43% (active). Next, `COc1ccc(NC(=O)CSc2ncc(-c3ccc(Cl)cc3)[nH]2)cc1OC`: 78% (inactive); `Cc1cc(NC(=O)CSc2nc(-c3ccccc3F)nc3c2c(=O)n(C)c(=O)n3C)no1`: 86% (inactive). On to `COc1ccccc1Nc1cc(C(=O)NCc2cccs2)c2ccccc2n1`, for which the survival is 73% (inactive).

`Cc1c(C(=O)NCCN(C)C)oc2c1-c1nn(Cc3ccccc3Cl)cc1CC2`: the survival is 110% (inactive).

Consider `O=C(Nc1ccc(F)c(Cl)c1)N1CCC2(CC1)Oc1ccccc1C(=O)N2Cc1ccccc1F`, for which the survival is 55% (inactive). As to `CCS(=O)(=O)N1CCc2cc(C(=O)NCc3ccccc3Cl)ccc21`, the survival is 89% (inactive). On to `Cn1c(O)c(N=NC(=O)c2ccccc2)c2ccccc21`, for which the survival is 105% (inactive).

In the case of `COc1ccc(-c2[nH]ncc2C(=O)NCc2cccc(Cl)c2)cc1`, the survival was 62% (inactive). Turning to `COc1ccc(N2CCN(CC(O)COc3ccccc3C(C)(C)C)CC2)cc1` (stereo not drawn), the survival is -8% (active). As to `O=C(CN1CCCN(Cc2ccccc2Cl)S1(=O)=O)NCc1ccccc1`, the survival is 94% (inactive).

`CCc1ccc(OCC(=O)N(Cc2ccc(Cl)cc2)C2CCS(=O)(=O)C2)cc1` (stereo not drawn): the survival is 57% (active). With `Nc1c(-c2nc(-c3ccc(F)cc3)cs2)c2ccccn2c1C(=O)c1ccc2c(c1)OCO2`, the survival was 89% (inactive). Next, `CCc1ccc(C(=O)CC2(O)C(=O)N(CCc3ccccc3)c3ccc(Br)cc32)cc1` (stereo not drawn): 52% (inactive); `COc1cccc(Cc2nc3ccccc3nc2SCC(=O)N2CCCCC2C)c1` (stereo not drawn): 79% (inactive); `Cc1ccc(CSC2=Nc3ccccc3C3=NC(CCC(=O)NCc4cccs4)C(=O)N23)c(C)c1` (stereo not drawn): 76% (inactive). Take `COc1cc(C)ccc1OCCSc1nnc(-c2ccc(C)cc2)o1`: the survival was 55% (inactive). On to `CCCc1cc(=O)[nH]c(Nc2cc(C)cc(C)c2)n1`, for which the survival was 108% (inactive). As for `CCc1ccc(NC(=O)CSC2=Nc3ccccc3C3=NC(CC(=O)NCc4ccc5c(c4)OCO5)C(=O)N23)cc1` (stereo not drawn), the survival is 107% (inactive). Regarding `CCc1ccccc1N(CC)C(=O)c1cc2c(s1)-c1ccccc1SC2`, the survival was -1% (active). For `CCc1ccccc1NC(=O)CN(c1ccc(OC)cc1)S(=O)(=O)c1c(C)n[nH]c1C`, the survival is 74% (inactive).

As for `CCN(CC)CCC(=O)c1ccc(OC(C)C)cc1`, the survival was 92% (inactive). Take `Cc1ccc(-c2noc(CNC(=O)c3ccc(C(C)(C)C)cc3)n2)cc1`: the survival was 79% (inactive). `COc1ccc(C(=O)Nc2ccc(-c3cc4ccccc4oc3=O)c(C)c2)cc1OC`: the survival is 69% (inactive). Under `Cc1ccc(C(=O)c2cn(Cc3ccc(F)cc3)c3nc(C)ccc3c2=O)cc1` stands 85% (inactive); under `CC(C)(C)c1ccc(OCCSc2nc(-c3cccs3)nc3cc(=O)[nH]n23)cc1`, 78% (inactive).

As to `COc1ccc(N2CCN(C(=O)c3cc4cc5ccc(Cl)cc5nc4o3)CC2)cc1`, the survival is 86% (inactive). Next, `Cc1ccc(-n2nnnc2CNC(=O)C(C)(C)C)cc1C`: 46% (active). For the compound `Cc1cc(C)cc(C(=O)Nc2ccc(-c3nc4ncccc4o3)cc2)c1`, the survival is 56% (inactive). As for `COc1ccc(-c2noc(CSc3nnc(C)n3-c3ccc(C)cc3)n2)cc1`, the survival was 57% (active). Regarding `O=C(CCS(=O)(=O)c1nc(-c2ccc3c(c2)OCO3)cc(C(F)(F)F)n1)Nc1ccc(Br)cc1`, the survival was 94% (inactive). With `COc1cccc(CNc2nc3c(-c4cccc(C)c4)nnn3c3ccccc23)c1`, the survival was 96% (inactive). On to `Cc1ccc(N(Cc2cccs2)C(=O)c2ccc(Br)o2)cc1`, for which the survival is 73% (inactive).

As for `COc1ccccc1CNc1ccc(-c2nc(C)no2)cc1[N+](=O)[O-]`, the survival was 68% (inactive).

Take `Cc1cccc(C)c1NC(=O)c1oc2ccc3c(c2c1C)C(=O)CC(C)(C)O3`: the survival was 42% (active). In the case of `COc1ccc(/C=C(\C#N)c2nc3ccccc3n2C)c(OC)c1`, the survival was 29% (active).

With `CCOC(=O)c1c(S(=O)(=O)N2CCCC(C(=O)Nc3cccc(C)n3)C2)c(C)n(C)c1C` (stereo not drawn), the survival is 87% (inactive).

With `COc1ccc(N(C(=O)c2ccco2)C(C(=O)NC2CCCC2)c2cc(OC)c(OC)c(OC)c2)cc1` (stereo not drawn), the survival was 84% (inactive). Regarding `Cc1cc(Cl)ccc1NC(=O)C(=O)NCc1ccco1`, the survival is 135% (inactive). Under `Cc1ccc(S(=O)(=O)Nc2cc(Cl)c3oc4c(c3c2)CCCC4)cc1` stands 117% (inactive); under `Cc1cccc(NS(=O)(=O)c2ccc3c(c2)CCN3C(=O)C2CCC2)c1`, 69% (inactive).

As to `CCOc1ccccc1CNC(=O)CC(C)n1ccc(C)n1` (stereo not drawn), the survival is 77% (inactive). Next, `Cc1ccccc1Cn1c(=O)n(CCC(=O)NCc2ccco2)c(=O)c2sccc21`: 106% (inactive); `CCN(CC)CCN1C(=O)c2ccccc2NC1c1ccccc1F` (stereo not drawn): 106% (inactive).

With `Cc1nc2ccc(NC(=O)C3CC3)cc2c(=O)n1Cc1ccc(F)cc1`, the survival was 74% (inactive). Under `Cc1ccc(Cn2ccc(NC(=O)c3cc(-c4ccc(Cl)c(Cl)c4)on3)n2)cc1` stands 45% (active); under `COc1cc(C(=O)N(Cc2cccnc2)c2nc3cc(C)c(C)cc3s2)cc(OC)c1OC`, 49% (inactive). For `O=C(Nc1ccc(Br)cc1)C1CCCN(S(=O)(=O)c2ccc(Br)s2)C1` (stereo not drawn), the survival is 82% (inactive). Under `Cc1ccc(C)c(CN2CCCN(Cc3ccc(F)cc3)S2(=O)=O)c1` stands -5% (active); under `CCC(=O)N1CCc2cc(Br)cc(S(=O)(=O)CCC(=O)NCCc3ccccc3Cl)c21`, 72% (inactive). Next, `O=S(=O)(NCc1nc2cccnc2n1Cc1ccc(F)cc1)c1ccc(Cl)s1`: -5% (active). With `Clc1ccc(CCNc2ncnc3c2c(-c2ccccc2)cn3-c2ccccc2)cc1`, the survival is 94% (inactive).

Take `COc1cccc(NC(=O)C2CCCN(S(=O)(=O)c3cccc4nonc34)C2)c1` (stereo not drawn): the survival is 90% (inactive). On to `Fc1ccc(-n2ncc3c(Nc4cccc(Cl)c4)ncnc32)cc1`, for which the survival was 67% (inactive). Consider `Cc1ccc(CN(C(=O)COc2ccccc2[N+](=O)[O-])c2ccccn2)o1`, for which the survival is 69% (inactive). `COc1ccc(Cc2nc3ccccc3n2Cc2ccccc2C)cc1`: the survival was -3% (active).

As for `Cc1ccc(-n2c(=O)c3c(cnn3C)n(CC(=O)Nc3cccc(C)c3)c2=O)cc1`, the survival was 64% (inactive). For `COc1cc(OC)c(NC(=O)N2CCN3CCCCC3C2)cc1Cl` (stereo not drawn), the survival was 75% (inactive).

As for `Cc1ccccc1NC(=O)c1ccc(N(Cc2ccccc2)S(C)(=O)=O)cc1`, the survival is 66% (inactive). For `COc1cccc(-c2ccc3c(N)c(C(=O)c4ccc(Cl)cc4)sc3n2)c1`, the survival was 30% (active). With `COc1cccc(NC(=O)c2ccc(CNS(=O)(=O)c3ccc4c(c3)C(C)(C)C(=O)N4C)cc2)c1`, the survival was 51% (inactive).

Consider `O=C(O)CC1CCS(=O)(=O)C1` (stereo not drawn), for which the survival was 62% (inactive). Regarding `Cc1ccc(C(=O)CC2(O)C(=O)N(Cc3ccccc3)c3ccccc32)c(C)c1` (stereo not drawn), the survival is 41% (active). `NC(=O)/C=C/C(=O)Nc1ccc2c(c1)OCO2`: the survival is 33% (active). For the compound `COc1cccc(NC(=O)CCNS(=O)(=O)c2ccc3c(c2)oc(=O)n3C)c1`, the survival is 90% (inactive). Next, `CCC(Sc1ncnc2sc3c(c12)CCCC3)C(=O)OC(C)C` (stereo not drawn): -7% (active). Next, `Cc1ccc(S(=O)(=O)c2nnn3c2nc(N(C)Cc2ccccc2)c2cc(Cl)ccc23)cc1C`: 108% (inactive).
